Most compounds without a hit are left out; they make up all but 3.5% or so of the library.
TEAD-YAP inh – TEAD-YAP interaction inhibition, primary screen, TEAD-YAP interaction inhibitor project, luminescence, HEK-TIYL cells | TEAD-Gal4/YAP UAS-luciferase luminescence | actives 1.4% (n = 640,000) | AID 1259422, 2018 | inhibition, % at 9.12 µM; in the data active = inhibition above about 32%;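 note: 0% = median of test compound wells and 100% = reference inhibitor wells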
MITF primary – MITF inhibitors, primary screen, biochemical, AlphaScreen, human | AlphaScreen MITF homodimerization, bead proximity signal | inhibition, % at 2.6 µM | actives 0.91% (n = 650,000); in the data active = inhibition above about 50%;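 note: 0% = vehicle wells with protein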
FBW7 act – FBW7 E3 ligase activators, primary screen, biochemical, AlphaScreen, human; normalized activity (activation), % at 26.1 µM; actives 0.13% (n = 650,000); AlphaScreen FBW7–phospho-cyclin E peptide binding, activator screen; AID 1259310, 2017; F-box/WD repeat-containing protein 7 (Homo sapiens), Q969H0; in the data active = normalized activity above about 1.9%;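 note: purified mutant Fbw7 with reduced substrate affinity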
GPR151 ag – activators of human GPR151, primary screen, cell-based, PathHunter beta-arrestin, luminescence | G-protein coupled receptor 151 (Homo sapiens), Q8TDV0 | PathHunter beta-arrestin GPR151 cells | activation, % at 11.2 µM | actives 1% (n = 650,000) | AID 1508602, 2020; in the data active = activation above about 4.9%;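 note: 0% = median of compound wells and 100% = cells with positive control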
GPR151 confirm – GPR151 activators, triplicate retest, confirmation, cell-based, PathHunter beta-arrestin, luminescence; 6,700 tested, under 10 active; GPR151 PathHunter beta-arrestin cells, 90 min; % of EA-reagent control over plate median; activation, % at 11.2 µM; AID 1508609, 2020; shares compounds with GPR151 ag;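 active = mean percent activation across replicates above the confirmation screen cutoff of 4.91%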
GPR119 counter – GPR119 activators in beta-arrestin cells, counter-screen for GPR151 activator project, cell-based, PathHunter beta-arrestin, luminescence, triplicate; shares compounds with GPR151 ag; activation, % at 11.2 µM; actives 0.3% (n = 6,700); 90 min; 0 = compound-well median, 100 = enzyme-acceptor control;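 active = mean percent activation in the counterscreen above 29.09%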;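 note: counterscreen on off-target GPR119 to flag nonselective hits from the GPR151 activator screen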
Target sequence (Q8TDV5 whole entry, looked up): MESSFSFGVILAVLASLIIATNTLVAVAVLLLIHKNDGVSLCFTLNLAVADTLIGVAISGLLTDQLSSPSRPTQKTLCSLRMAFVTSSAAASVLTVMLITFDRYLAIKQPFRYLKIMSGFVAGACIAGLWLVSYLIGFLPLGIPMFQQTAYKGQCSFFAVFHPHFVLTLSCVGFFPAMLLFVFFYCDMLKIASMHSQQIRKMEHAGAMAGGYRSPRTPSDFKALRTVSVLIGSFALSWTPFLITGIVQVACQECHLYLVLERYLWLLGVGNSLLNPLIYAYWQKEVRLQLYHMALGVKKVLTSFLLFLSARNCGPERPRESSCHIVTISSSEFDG
The depositor's hits bear a star; nt = no result given; ! = not confirmed by another sample.

SMILES	TEAD-YAP inh	MITF primary	FBW7 act	GPR151 ag	GPR151 confirm	GPR119 counter
CC(=O)Nc1ccccc1NC(=O)CC1CCCCC1	1	6	0	0	nt	nt
COc1ccc(C(=O)c2coc3ccc(Cl)cc3c2=O)cc1	-3	8	0	1	nt	nt
COc1cccc(OC)c1C(=O)NCc1nc(-c2ccc(C)cc2)no1	9	6	0	3	nt	nt
O=C(CN1C(=O)C2CC=C(Cl)CC2C1=O)N1CCCCC1 (configuration not stated)	3	7	0	1	nt	nt
COC(=O)C1=C(C)N(c2ccc(Cl)cc2)C(=O)/C1=C\c1ccco1	6	9	0	3	nt	nt
COc1cc(C(=O)N2CCN(Cc3cccc(Cl)c3)CC2)cc(OC)c1OC	9	50	0	-1	nt	nt
C=CCOC(=O)COc1ccc2c(CCC)cc(=O)oc2c1	7	12	0	5.8*	-1	-8
CN(C)C(=O)COc1cc(Cl)c(Cl)cc1Cl	-2	2	0	-1	nt	nt
CCN(CC)CCNc1cc(C(F)(F)F)c(C#N)c2nc3ccccc3n12	3	-1	0	-1	nt	nt
COc1ccc2c(-c3ccccc3)cc3nnnn3c2c1	-4	7	0	5.3*	0	-7
O=C(NCc1cccc(C(F)(F)F)c1)c1cnc(-c2ccccc2)s1	14	1	0	7.6*	-1	-4
Cc1cc(C(=O)N(CC#N)CC#N)ccc1[N+](=O)[O-]	-8	-6	0	7.7*	0	5
Cc1[nH]c(C(=O)OCC(=O)c2cc(C)n(C)c2C)c(C)c1C(C)O (configuration not stated)	-19	2	0	5.2*	1	0
CC(Oc1ccc(Br)cc1)C(=O)Nc1cccc([N+](=O)[O-])c1 (configuration not stated)	-8	19	0	6.1*	2	-3
C=CCn1c(C)cn2c3c(=O)n(CC(C)C)c(=O)n(C)c3nc12	6	-7	0	1	nt	nt
CCCCC/C=C\C/C=C\C/C=C\CCCCCCC(=O)OCC	nt	4	nt	9.1*	0	4
CCn1c(COc2ncnc3ccccc23)nc2cc(S(=O)(=O)N(C)C)ccc21	-4	2	0	5.2*	-1	0
O=C(NCCc1ccc(F)cc1)c1ccc([N+](=O)[O-])cc1	-62	14	0	0	nt	nt
C[C@H]1C(=O)N2CCN(CCc3ccccc3)C[C@@H]2C(=O)N1C	1	1	0	1	nt	nt
O=C1N=C(N2CCCCC2)S/C1=C\c1ccco1	-16	9	0	-2	nt	nt
Cc1cc(N/N=C/c2cccc([N+](=O)[O-])c2)nc(-c2ccccc2)n1	-1	-8	0	5.0*	0	7
O=C(c1cccnc1)N1CCN(Cc2ccc3ccccc3c2)CC1	7	37	0	-1	nt	nt
O=c1c(Oc2ccccc2Br)coc2cc(O)ccc12	-3	1	0	1	nt	nt
C(/C=C/c1ccccc1)=N/N1CCN(c2ccccc2)CC1	-19	16	0	4.9*	-2	-10
COc1ccc(CCN2CCC(Nc3nc4ccccc4n3Cc3ccc(F)cc3)CC2)cc1	5	-3	0	9.2*!	2	-1
O=C1C(N2CCCCC2)=C(N2CCCCC2)C(=O)c2ccccc21	-2	-7	-1	-3	nt	nt
CCCCC(c1nnnn1C1CCCCC1)N1CCN(C(=O)c2ccco2)CC1 (configuration not stated)	7	-1	0	0	nt	nt
N#Cc1ccc(C(=O)NCc2nc(-c3ccncc3)n[nH]2)cc1	8	15	0	5.3*	0	-1

Compound activity as filed in PubChem.
